Drawing on ChEMBL document CHEMBL3988442, “University of Dundee, Small-Polar-MMV Screening Library” (2021), this text covers Percent Effect for 11 compounds.

For some of these results: Potency and affinity values are given separately.

Holding throughout (design): scale not given: direction of the effect not stated beside the values
In assay [1] the target is Protein translocase subunit SecA (Escherichia coli (strain K12)) (UniProt P10408). In words: Assay to Identify E. coli SecA ATPase Inhibitors. The assay is classed as functional. The following applies: 30 µM.
In assay [2] the target is T1, Ubiquitin-activating enzyme e1, putative (Leishmania donovani (strain BPK282A1)) (UniProt E9BSI1).
T1 sequence (whole entry): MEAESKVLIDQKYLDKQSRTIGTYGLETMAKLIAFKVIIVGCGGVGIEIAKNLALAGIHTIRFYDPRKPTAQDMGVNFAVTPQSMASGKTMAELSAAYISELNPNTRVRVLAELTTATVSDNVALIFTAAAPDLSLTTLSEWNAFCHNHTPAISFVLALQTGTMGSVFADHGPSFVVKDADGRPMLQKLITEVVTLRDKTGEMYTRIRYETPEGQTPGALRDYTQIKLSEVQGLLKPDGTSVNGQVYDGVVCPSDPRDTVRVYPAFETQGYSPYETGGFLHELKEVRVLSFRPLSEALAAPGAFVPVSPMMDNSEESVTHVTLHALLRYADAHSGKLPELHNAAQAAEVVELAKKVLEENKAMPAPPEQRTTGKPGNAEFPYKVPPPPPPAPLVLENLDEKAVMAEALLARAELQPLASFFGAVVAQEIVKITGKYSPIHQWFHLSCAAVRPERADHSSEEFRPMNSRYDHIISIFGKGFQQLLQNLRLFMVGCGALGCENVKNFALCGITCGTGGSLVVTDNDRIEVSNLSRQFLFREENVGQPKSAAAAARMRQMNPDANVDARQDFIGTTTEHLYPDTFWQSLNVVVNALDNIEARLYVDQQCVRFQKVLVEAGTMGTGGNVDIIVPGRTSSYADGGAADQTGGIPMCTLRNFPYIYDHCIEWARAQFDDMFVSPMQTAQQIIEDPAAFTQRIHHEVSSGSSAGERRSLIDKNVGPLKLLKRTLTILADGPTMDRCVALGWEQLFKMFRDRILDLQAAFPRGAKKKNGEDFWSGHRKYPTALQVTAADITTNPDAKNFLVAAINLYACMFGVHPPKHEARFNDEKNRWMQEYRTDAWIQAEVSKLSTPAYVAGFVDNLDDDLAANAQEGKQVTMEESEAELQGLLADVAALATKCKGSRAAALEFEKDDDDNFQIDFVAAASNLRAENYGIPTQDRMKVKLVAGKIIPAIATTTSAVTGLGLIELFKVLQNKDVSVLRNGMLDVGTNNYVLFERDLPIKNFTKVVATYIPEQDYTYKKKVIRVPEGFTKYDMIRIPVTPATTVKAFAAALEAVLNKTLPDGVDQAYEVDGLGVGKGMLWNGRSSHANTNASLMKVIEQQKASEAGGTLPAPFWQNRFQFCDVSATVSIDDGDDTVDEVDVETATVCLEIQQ
The assay can be described thus: Leishmania donovani Ubiquitin Activating Enzyme (LdE1). The assay is classed as functional. The following applies: 30 µM.

For assay [3], the target named is AMP-activated protein kinase, AMPK (Homo sapiens) (UniProt P54646+O43741+P54619+Q9UGJ0+Q9Y478+Q13131+Q9UGI9). In words: AMP-dependent Kinase enzyme assay. An in vitro enzyme assay that detects ADP turnover that is directly proportional to AMPK activity. This uses naive AMPK that is activated during the assay with MK-8722. The assay is classed as functional. The note with it: 30 µM.

Assay [4] has as its target Sialic acid-binding Ig-like lectin 9 (Homo sapiens) (UniProt Q9Y336). The assay can be described thus: Hs-Siglec9 ALPHAscreen SOP 20170721. The following applies: 10 µM.
The subject of assay [5] is Trypanosoma cruzi. The assay can be described thus: Trypanosoma cruzi phosphomannomutase and mannose-1-phosphate guanylyltransferase assay. The following applies: 10 µM. The class given is functional.
In assay [6] the target is T2, Arginase-2, mitochondrial (Homo sapiens) (UniProt P78540).
T2 sequence (whole entry): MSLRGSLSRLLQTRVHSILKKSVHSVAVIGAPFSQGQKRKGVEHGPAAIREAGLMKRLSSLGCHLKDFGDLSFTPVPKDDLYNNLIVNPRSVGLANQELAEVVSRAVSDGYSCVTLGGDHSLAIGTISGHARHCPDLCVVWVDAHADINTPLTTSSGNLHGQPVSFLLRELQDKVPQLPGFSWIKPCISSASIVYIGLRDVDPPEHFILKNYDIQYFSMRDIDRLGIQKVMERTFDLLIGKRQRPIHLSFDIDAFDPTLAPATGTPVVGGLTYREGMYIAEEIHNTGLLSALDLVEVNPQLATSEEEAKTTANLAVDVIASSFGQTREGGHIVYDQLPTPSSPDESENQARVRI
The assay can be described thus: in vitro enzyme assay to detect the production of urea directly proportional to the activity of Arginase II. Note: in the data most compounds retested in dose-response had high values. The class given is functional. The note with it: 33.3 µM.

The target in assay [7] is T3, Proteasome subunit beta (Trypanosoma cruzi) (UniProt O96673).
T3 sequence (whole entry): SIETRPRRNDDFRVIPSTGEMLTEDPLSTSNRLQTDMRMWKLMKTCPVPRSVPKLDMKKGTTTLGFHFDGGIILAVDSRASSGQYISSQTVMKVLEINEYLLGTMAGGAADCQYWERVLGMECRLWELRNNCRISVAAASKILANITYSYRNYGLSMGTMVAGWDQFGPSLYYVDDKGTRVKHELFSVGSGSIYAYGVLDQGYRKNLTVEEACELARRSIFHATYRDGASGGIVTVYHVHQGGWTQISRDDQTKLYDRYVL
The assay can be described thus: Trypanosoma cruzi proteasome chymotrypsin-like activity (TcProtChymo) assay. Note: in the data most compounds retested in dose-response had high values. The following applies: 9.37 µM. The assay is classed as functional.

Assay [8] is filed under the species Homo sapiens. The assay can be described thus: To identify inhibition of the IFN signalling (Jak-Stat) pathway via expression of an eGFP reporter gene under the control of an IFN-stimulated response element (ISRE) containing MxA promoter. The class given is functional. The following applies: 30 µM.
Assay [9] deals with T4, Tyrosyl-tRNA synthetase, putative (Trypanosoma cruzi (strain CL Brener)) (UniProt Q4DSP6).
T4 sequence (whole entry): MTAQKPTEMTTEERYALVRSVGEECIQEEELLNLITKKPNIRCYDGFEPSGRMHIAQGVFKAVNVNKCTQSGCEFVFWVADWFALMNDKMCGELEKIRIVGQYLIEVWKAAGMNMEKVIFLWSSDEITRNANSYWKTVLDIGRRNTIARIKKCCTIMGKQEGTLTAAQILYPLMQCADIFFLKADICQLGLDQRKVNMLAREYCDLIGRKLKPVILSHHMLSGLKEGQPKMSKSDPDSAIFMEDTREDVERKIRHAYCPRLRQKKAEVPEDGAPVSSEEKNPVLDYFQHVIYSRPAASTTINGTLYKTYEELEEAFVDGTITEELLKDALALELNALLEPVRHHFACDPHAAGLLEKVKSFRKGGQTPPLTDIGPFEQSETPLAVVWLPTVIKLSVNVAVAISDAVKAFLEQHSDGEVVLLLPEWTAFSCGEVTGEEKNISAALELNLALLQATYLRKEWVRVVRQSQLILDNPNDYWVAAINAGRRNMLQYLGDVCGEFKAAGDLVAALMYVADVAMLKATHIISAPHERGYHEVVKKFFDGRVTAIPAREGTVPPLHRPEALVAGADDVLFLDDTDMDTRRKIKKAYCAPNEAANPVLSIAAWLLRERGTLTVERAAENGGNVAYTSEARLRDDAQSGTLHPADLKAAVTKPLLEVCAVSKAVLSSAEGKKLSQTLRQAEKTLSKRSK
In words: Trypanosoma cruzi tyrosyl tRNA synthetase (TcYRS) _High Tyrosine SOP. Note: in the data most compounds retested in dose-response had high values. The class given is functional. The following applies: 30 µM.

Assay [10] addresses T4, Tyrosyl-tRNA synthetase, putative (Trypanosoma cruzi (strain CL Brener)). In words: Trypanosoma cruzi tyrosyl tRNA synthetase (TcYRS) SOP. The class given is functional. The following applies: 30 µM.
In assay [11] the target is Chromo domain-containing protein 1 (Saccharomyces cerevisiae (strain ATCC 204508 / S288c) (Baker's yeast)) (UniProt P32657). In words: ScCHD-1 Enzyme Inhibition Assay. Note: in the data most compounds retested in dose-response had high values. The note with it: 30 µM. The assay is classed as functional.
Sequence of Chromo domain-containing protein 1 (Saccharomyces cerevisiae (strain ATCC 204508 / S288c) (Baker's yeast)) (P32657 whole entry, the tested form may be a part): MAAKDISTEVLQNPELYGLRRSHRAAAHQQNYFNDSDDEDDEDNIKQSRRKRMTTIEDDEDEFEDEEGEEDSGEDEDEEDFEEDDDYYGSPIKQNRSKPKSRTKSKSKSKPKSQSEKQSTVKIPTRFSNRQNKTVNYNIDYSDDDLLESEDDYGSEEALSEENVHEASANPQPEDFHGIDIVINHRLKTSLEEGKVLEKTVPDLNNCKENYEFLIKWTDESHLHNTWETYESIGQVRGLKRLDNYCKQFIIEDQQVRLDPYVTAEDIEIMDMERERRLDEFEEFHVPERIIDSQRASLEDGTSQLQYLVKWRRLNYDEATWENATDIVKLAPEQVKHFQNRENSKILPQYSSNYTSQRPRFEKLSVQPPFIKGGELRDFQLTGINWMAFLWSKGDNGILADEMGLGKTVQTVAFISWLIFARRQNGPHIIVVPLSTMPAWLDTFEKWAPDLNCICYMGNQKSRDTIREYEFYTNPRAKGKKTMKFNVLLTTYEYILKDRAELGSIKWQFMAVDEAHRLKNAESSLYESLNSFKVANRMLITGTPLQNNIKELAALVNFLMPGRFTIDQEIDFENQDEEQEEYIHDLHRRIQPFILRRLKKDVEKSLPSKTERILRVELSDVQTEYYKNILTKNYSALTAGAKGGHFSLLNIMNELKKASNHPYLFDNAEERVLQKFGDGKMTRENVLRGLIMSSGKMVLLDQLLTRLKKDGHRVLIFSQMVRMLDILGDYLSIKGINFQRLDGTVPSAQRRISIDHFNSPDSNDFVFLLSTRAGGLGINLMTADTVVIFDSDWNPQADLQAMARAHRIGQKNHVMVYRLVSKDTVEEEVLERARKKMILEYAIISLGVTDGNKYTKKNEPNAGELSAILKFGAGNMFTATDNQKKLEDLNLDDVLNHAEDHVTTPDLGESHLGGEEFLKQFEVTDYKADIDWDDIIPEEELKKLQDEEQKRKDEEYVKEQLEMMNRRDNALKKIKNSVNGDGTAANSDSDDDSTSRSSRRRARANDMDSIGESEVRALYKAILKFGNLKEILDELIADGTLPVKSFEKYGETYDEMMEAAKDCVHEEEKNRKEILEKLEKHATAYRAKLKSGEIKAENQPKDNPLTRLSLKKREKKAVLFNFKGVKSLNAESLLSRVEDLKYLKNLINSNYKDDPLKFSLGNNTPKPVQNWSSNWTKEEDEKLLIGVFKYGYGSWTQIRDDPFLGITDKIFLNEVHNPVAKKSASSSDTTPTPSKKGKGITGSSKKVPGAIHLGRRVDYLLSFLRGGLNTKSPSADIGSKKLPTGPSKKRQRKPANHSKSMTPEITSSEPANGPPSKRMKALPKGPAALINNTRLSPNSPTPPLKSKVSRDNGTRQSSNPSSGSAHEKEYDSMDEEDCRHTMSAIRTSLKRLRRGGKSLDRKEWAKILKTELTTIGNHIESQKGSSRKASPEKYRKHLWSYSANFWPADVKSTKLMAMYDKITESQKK

Sequence of Sialic acid-binding Ig-like lectin 9 (Homo sapiens) (Q9Y336 whole entry): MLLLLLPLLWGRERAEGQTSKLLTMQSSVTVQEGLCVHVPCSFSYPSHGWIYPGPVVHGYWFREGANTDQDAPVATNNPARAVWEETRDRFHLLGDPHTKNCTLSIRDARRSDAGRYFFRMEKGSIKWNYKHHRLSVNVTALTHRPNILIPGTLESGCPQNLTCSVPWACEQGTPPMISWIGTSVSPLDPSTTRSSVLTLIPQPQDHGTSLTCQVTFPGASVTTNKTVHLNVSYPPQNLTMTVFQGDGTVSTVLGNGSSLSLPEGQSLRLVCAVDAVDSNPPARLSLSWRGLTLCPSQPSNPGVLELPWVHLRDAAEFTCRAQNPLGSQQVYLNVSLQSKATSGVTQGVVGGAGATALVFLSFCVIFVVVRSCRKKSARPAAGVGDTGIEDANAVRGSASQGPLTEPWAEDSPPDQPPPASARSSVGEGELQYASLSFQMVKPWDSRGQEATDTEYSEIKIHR
Sequence of Protein translocase subunit SecA (Escherichia coli (strain K12)) (P10408 whole entry): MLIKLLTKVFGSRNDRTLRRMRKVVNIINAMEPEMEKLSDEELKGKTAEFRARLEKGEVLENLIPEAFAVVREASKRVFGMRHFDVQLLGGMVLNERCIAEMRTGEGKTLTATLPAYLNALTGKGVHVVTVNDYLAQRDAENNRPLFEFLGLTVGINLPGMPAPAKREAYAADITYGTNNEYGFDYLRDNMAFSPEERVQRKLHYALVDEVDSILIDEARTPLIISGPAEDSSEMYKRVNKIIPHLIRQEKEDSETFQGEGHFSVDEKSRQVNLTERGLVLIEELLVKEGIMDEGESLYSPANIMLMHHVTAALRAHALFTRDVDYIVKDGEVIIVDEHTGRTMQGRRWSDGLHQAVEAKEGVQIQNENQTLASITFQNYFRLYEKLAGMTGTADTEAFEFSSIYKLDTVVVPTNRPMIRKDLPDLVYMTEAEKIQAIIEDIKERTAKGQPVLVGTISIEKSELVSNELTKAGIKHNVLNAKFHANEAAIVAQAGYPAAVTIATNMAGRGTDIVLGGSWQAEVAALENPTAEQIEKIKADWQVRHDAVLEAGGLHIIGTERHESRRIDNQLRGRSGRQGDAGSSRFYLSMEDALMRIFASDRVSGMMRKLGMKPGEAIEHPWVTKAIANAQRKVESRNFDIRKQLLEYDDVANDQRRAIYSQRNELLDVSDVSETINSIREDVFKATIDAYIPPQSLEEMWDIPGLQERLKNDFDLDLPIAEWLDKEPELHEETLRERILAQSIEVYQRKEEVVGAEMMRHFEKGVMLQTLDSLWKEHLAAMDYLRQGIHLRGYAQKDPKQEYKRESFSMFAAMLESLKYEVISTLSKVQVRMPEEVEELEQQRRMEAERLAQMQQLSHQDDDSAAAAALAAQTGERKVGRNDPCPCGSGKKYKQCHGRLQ

In the case of `Cc1ccc(C(=O)N2CCn3cc(CN4CCCCC4)nc3C2)o1`, the Percent Effect was -1.62% in [1]; -2.6% in assay [2]; 0.425% in assay [3]; -11.1% in [4]; -1.48% in [5]; 21.3% in [6]. Besides, the Percent Effect was 5.57% in [7]; 1.99% in [8]; -4.23% in [9]; -6.41% in assay [10]; 8.37% in assay [11].
As for `Cc1cccc(Cn2ccc(NS(C)(=O)=O)n2)c1`, the Percent Effect in [1] was -6.41%; in assay [2] it was 7.79%; in [3] it was -2.37%; in assay [4], 7.5%; in assay [5] it was 7.77%; in assay [6], -40%. Besides, the Percent Effect in [7] was 9.65%; in [8], 0.107%; in assay [9] it was 6.45%; in [10] it was 11.1%; in [11] it was -7.65%.
Turning to `CC(NC(=O)NCc1ccoc1)c1ccc2c(c1)CCC(=O)N2` (stereo unspecified), the Percent Effect was -9.31% in assay [1]; -7.79% in assay [2]; -9.15% in assay [3]; 13% in assay [4]; 12.2% in [5]; 2.49% in assay [6]. In addition, the Percent Effect in assay [7] was 28.6%; in assay [8], 16.5%; in assay [9] it was 8.74%; in assay [10] it was 24.4%; in assay [11], -9.68%.
Take `COc1ccc(Cl)cc1NCC(=O)NCCNc1cnccn1`: the Percent Effect in assay [1] is -3.85%; in assay [2], -5.41%; in [3], 2.13%; in assay [4], 13.2%; in [5] it was -2.17%; in assay [6], -2.4%. The Percent Effect in assay [7] is 3.96%; in assay [8], -1.56%; in [9] it was 4.43%; in [10], 13.6%; in [11], -3.88%.
As to `Cc1ccccc1CS(=O)(=O)CC(=O)NC1CCCCNC1=O` (stereo unspecified), the Percent Effect in assay [1] was -5.33%; in [2] it was 18.2%; in [3], -2.46%; in assay [4], 11%; in [5], 4.87%; in assay [6], -4.98%. For the same compound, the Percent Effect in assay [7] is 8.62%; in assay [8] it was 11%; in assay [9], 4.85%; in assay [10], 21.9%; in assay [11] it was -8.24%.
In the case of `Cc1ccc(S(=O)(=O)NC2CNC(=O)C2)cc1C` (stereo unspecified), the Percent Effect is -5.32% in assay [1]; 8.22% in assay [2]; -5.53% in assay [3]; -8.87% in assay [4]; 0.588% in assay [5]; 1.82% in assay [6]. In addition, the Percent Effect was 3.9% in assay [7]; -1.25% in assay [8]; 7.53% in assay [9]; 12.5% in [10]; -3.53% in [11].
In the case of `Cc1cc(CN2CCC(CNC(=O)c3ccc(O)c(Cl)c3)C2)[nH]n1` (stereo unspecified), the Percent Effect in assay [1] is -4.67%; in assay [2], 2.7%; in assay [3], -0.362%; in assay [4] it was 22.1%; in [5] it was -8.7%; in assay [6] it was 2.23%. Further, the Percent Effect in assay [7] was 5.24%; in [8], 4.66%; in [9], 2.15%; in [10], 11.1%; in [11], -0.611%.
On to `Cc1nn2c(N3CCC(O)C3)cc(-c3ccccc3)nc2c1C` (stereo unspecified), for which the Percent Effect in assay [1] was -2.08%; in assay [2], 16.4%; in assay [3] it was -7.6%; in [4], 7.31%; in assay [5] it was 2.58%; in assay [6] it was -1.6%. Also, the Percent Effect in assay [7] is 12.6%; in [8] it was -0.188%; in assay [9], 7.29%; in assay [10], -82.7%; in assay [11] it was -3.57%.
Take `O=C(NCc1ccccc1)N1CCC2(CC(=O)N(c3ccsc3)C2)C1` (stereo unspecified): the Percent Effect was -1.66% in assay [1]; 0% in [2]; 3.29% in [3]; 0.825% in assay [4]; 0.977% in assay [5]; 0.417% in assay [6]. Moreover, the Percent Effect in assay [7] was 2.45%; in assay [8], -9.22%; in assay [9], 85.2%; in assay [10], 6.1%; in [11], -1.83%.
For the compound `O=C(c1cccnc1N1CCOCC1)N1CCCC(n2ccnc2)C1` (stereo unspecified), the Percent Effect in [1] was -1.05%; in [2], 18.4%; in assay [3], 3.79%; in assay [4], 3.27%; in assay [5], -3.76%; in assay [6], -1.53%. Also, the Percent Effect was 9.36% in [7]; 0.0212% in assay [8]; 4.41% in assay [9]; 17.1% in assay [10]; -9.1% in assay [11].
Consider `COc1ccc(NC(=O)NC(C)(C)c2noc(C)n2)cc1`, for which the Percent Effect in [1] was -5.98%; in [2], 2.74%; in assay [3], 9.96%; in assay [4] it was -2.01%; in [5], 0.979%; in [6], 5%. Besides, the Percent Effect in assay [7] is 13.5%; in [8] it was 7.14%; in assay [9], 4.3%; in [10], 12.5%; in [11], -1.95%.
